# From PubChem
# Most compounds without a hit are left out; they make up all but 10% or so of the library.
# GPT2 inhibitor – Primary qHTS assay for inhibitors of Glutamate pyruvate transaminase 2 (GPT2); Alanine aminotransferase 2 (Homo sapiens), Q8TD30; Recombinant GPT2, coupled pyruvate oxidase/HRP Amplex Red fluorescence; Potency, µM (highest dose often 57.7 µM), for the others: at the top dose activity change, negative = inhibition, actives largely listed as inhibitors; 0.25% of 100,000 active; also: nearly all actives have a fitted effect of over 60% in size
#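 Fluorescence read-out: pyruvate from GPT2 turnover coupled to pyruvate oxidase, HRP and Amplex Red (0.2mM ThPP, 0.2U/mL PO and HRP, 50uM Amplex final). Substrates 250uM a-KG, 2mM L-alanine; enzyme 10ng/uL; 30 min RT.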
# Luciferase inh – Firefly luciferase inhibition profiling of diverse chemical library using quantitative high-throughput screening; Luciferin 4-monooxygenase (Photinus pyralis), P08659; Potency, µM (series often up to 115 µM), hits mostly inhibitors; 2.5% of 76,000 active; purified P. pyralis luciferase, luminescence, biochemical; AID 1347043, 2019; also: nearly all actives have a fitted effect of over 65% in size
#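 FLuc 10nM, D-luciferin 10uM, ATP 10uM, Mg acetate 10mM, Tris acetate pH 7.5, Tween/BSA; cpd qHTS; enzyme added last; CCD luminescence.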
# NIH3T3 tox – Cytotoxic Profiling in NIH 3T3 Cell Line of Diverse Libraries Using Quantitative High-Throughput Screening; Potency, µM (top dose mostly 96.7 µM), for inactives: at the highest dose activity change, negative = cytotoxicity, most hits filed as inhibitors; 4.3% of 94,000 active; NIH 3T3 viability, CellTiter-Glo ATP luminescence, 48-72 h; also: nearly all actives have a fitted effect of over 55% in size
#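 Luminescent ATP readout (CellTiter-Glo, 10 min RT) after 48 or 72 hr compound exposure of NIH 3T3 cells seeded at 400 cells/well in 1536-well format; quantitative HTS.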
# HEK293 tox – Cytotoxic Profiling in HEK 293 Cell Line of Diverse Libraries Using Quantitative High-Throughput Screening. HEK 293 viability, ATP luminescence (CellTiter-Glo), 48-72 h. Potency, µM (doses to about 115 µM), without a hit: top-dose activity change, negative = cytotoxicity, most hits filed as inhibitors. 6.6% of 94,000 active. AID 1345083, 2018; also: nearly all actives have a fitted effect of over 60% in size
#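 CellTiter-Glo luminescence (cellular ATP) was read after 48 or 72 hr of compound exposure at 37 degree Celsius. Cells were HEK 293 plated at 250 cells/well.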
# hNpr1 antagonist – Natriuretic polypeptide receptor (hNpr1) antagonism - Primary qHTS. HEK293 hNpr1 GloSensor cGMP, ANP-stimulated luminescence. Potency, µM (doses to about 46.3 µM), for the others: at the highest dose activity change, negative = inhibition, hits mostly inhibitors. Atrial natriuretic peptide receptor 1 (Homo sapiens), P16066. 1.6% of 76,000 active. AID 1347048, 2019; calls by dose curve; also: nearly all actives have a fitted effect of over 60% in size
#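 Compound pre-incubated 30 min at room temperature on GloSensor-loaded HEK293 cells stably carrying hNpr1 and the pGS-40F cGMP biosensor. Stimulation uses hNppA at 0.1 nM final; luminescence is taken at baseline and 20 min post-agonist.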
# * hit, by the source's call; i = inactive; ? = inconclusive; / = not tested or not shown; ! = a repeat was not active; [ ] = dose if it differs, or a comment. Unless noted, calls follow the shape of the dose curve; as a rule, active = well fitted curve in the direction sought with a large enough effect; inconclusive = small, poorly fitted or top-dose-only effect, or another doubt; inactive = no such curve, though single readings can be large; an effect the other way counts as inactive or inconclusive. % is scaled to controls: 0 for no effect and ±100 for the full control effect; potency is read from the fitted curve at half-maximal effect.
SMILES,GPT2 inhibitor,Luciferase inh,NIH3T3 tox,HEK293 tox,hNpr1 antagonist
COc1ccc(C(=O)NC2CCCN(c3nc4ncccc4o3)C2)cc1 (centres undefined),i,i,-11%,-5%,0%
c1cncc(CNC[C@H]2COCc3nc4ccccc4n32)c1,-6%[88.5 µM],i,-18%[174 µM],-29%[172 µM],-12%[70.6 µM]
c1cc(-c2cc(-c3ccncc3)c3cncn3c2)c2cc[nH]c2c1,?,i,?,89µM*,-28%[70.6 µM]
Cc1nn2c(c1-c1ccccc1OCc1ccccc1)N(Cc1cccnc1)CCC2,4%[88.5 µM],i,?,63µM*,-20%[70.6 µM]
O=S(=O)(N[C@H]1CO[C@H]2[C@@H]1OC[C@@H]2Nc1nccc(C2CCCC2)n1)c1cccc2cccnc12,i,i,-36%,?,-10%
COc1ccc(NC(=O)NCC2CCCN(C(C)C)C2)cc1OC (centres undefined),i,i,i,-5%,9%
CC(C)C[C@@H](CO)n1cc(-c2cncnc2)nn1,?,i,-11%,i,2%
Cc1ccc(Nc2ccnc(N3CCC(NC(=O)c4ccccc4C)CC3)n2)cc1,3%,/,25µM*,35µM*,/
Cc1ccc(CN2CCC3(CCCO3)CCC2=O)c2ccccc12 (centres undefined),-4%,i,-20%,?,0%
O=C(CC1CC1)N1CCC(Oc2cnc3c(ccn3-c3cncnc3)c2)CC1,-10%[88.5 µM],i,?,?,-2%[70.6 µM]
CC1=C[C@@H](CNC(=O)CC2(CC(=O)O)CCCC2)[C@H](C(C)C)C[C@H]1Cc1nc2ccccc2[nH]1,1%,i,-5%,1%,5%
O=C(NC1CC1)c1ccccc1OC1CN(Cc2ccc(C(F)(F)F)cc2)C1,-4%,i,?,89µM*,3%
O=C(c1ccc2ccccc2n1)N1CCC(Cc2ccc(CN3CCOCC3)cc2)CC1,1%,/,?,35µM*,/
COCCn1ccc2c(C3=CCOCC3)nc(-c3cccc(N4CCOCC4)c3)cc21,-2%[88.5 µM],i,45µM*,?,2%[70.6 µM]
Cc1cccc([S+](=O)([O-])N2CCC3(CC2)OCCN(Cc2ccccc2)C3=O)c1,0%[88.5 µM],i,?,-28%[172 µM],-11%[70.6 µM]
O=C(c1ccc(C(F)(F)F)cc1)N1CC(Oc2ccc3c(c2)OCO3)C1,i,/,?,-37%,/
Cc1ccc(C(=O)NC[C@H]2O[C@@H](CC(=O)Nc3ccccc3)[C@H](O)[C@@H]2O)cc1,-5%[88.5 µM],i,i,i,3%[70.6 µM]
CCCN1CCC2(CCN(C(=O)c3ccc(OC)cc3)CC2)Oc2ccccc21,-4%,i,?,45µM*,0%
CCN(Cc1ccc(C)o1)C(=O)c1ccc2nc(-c3ccc(F)cc3)cn2c1,?,40µM*,?,?,-15%
O=C(NC1CCN(c2ccc3nnc(-c4ccccc4)n3n2)C1)c1ccccc1Cl (centres undefined),/,/,32µM*,35µM*,/
CC(C)Oc1ccccc1CN1C[C@@H](CO)[C@H](c2ccncc2)C1,-3%,i,?,40µM*,-17%
Cc1ccn(CC(=O)N2CCc3nn(Cc4ccccc4)c(=O)n3CC2)n1,5%,i,-3%,-5%,-5%
COCC1CN(C(=O)CCc2ccccc2OC)CC12CCNCC2 (centres undefined),i,i,-19%,-13%,-1%
COc1ccc(C2=NOC3(CCN(Cc4ccc(F)cc4)C3)C2)cc1 (centres undefined),i,i,?,79µM*,?
CC(NC(=O)c1ccc2c(c1)CC(=O)N2Cc1ccccc1)c1ccc(F)cc1 (centres undefined),i,i,?,?,-19%
SMILES,GPT2 inhibitor,Luciferase inh,NIH3T3 tox,HEK293 tox,hNpr1 antagonist
OCc1ccc(CN2C[C@H](O)C[C@H]2c2nc(-c3ccc(OC(F)(F)F)cc3)no2)o1,?,45µM*,?,?,-12%[70.6 µM]
Cc1ccc(-c2cn3cc(C(=O)NCCCc4ccccc4)nc3s2)cc1,i,/,-27%,-34%,/
C[S+](=O)([O-])N1CCN(C(=O)c2nc3cccnc3n(C3CC3)c2=O)CC1,i,/,-10%,?,/
COCC1CN(C(C)=O)CC12CCN(C(=O)c1cc(C)cc(C)c1)CC2 (centres undefined),i,i,-13%,-14%,-6%
COCCc1noc(C2CNC2)n1,i,i,18µM*,8.9µM*,-21%
Cc1cc2cc(-c3c(C)noc3C)nc(N(C)C)c2o1,?,i,?,100µM*,-2%[70.6 µM]
O=C1COc2ccc(-c3ccc(F)c(Cl)c3)nc2CN1Cc1nc2ccccc2s1,0%,i,?,50µM*,-10%
COc1ccc(CN2CCOc3nc(-c4cccc(C#N)c4)ncc3C2=O)cc1,0%[88.5 µM],i,?,100µM*,-26%[70.6 µM]
CC1=C[C@@H](CN2CCN(c3ncccn3)CC2)[C@H](C(C)C)C[C@H]1Cc1nnc(-c2cncn2C)o1,1%,i,?,35µM*,-18%
C[C@H]1CCCN1C(=O)c1nnc(COc2ccc(C#N)cc2)n1-c1ccccc1,1%[88.5 µM],i,35µM*,-27%[172 µM],-1%[70.6 µM]
O=C(NCCc1ccc(Cl)cc1)c1ccc2nnc(-c3cc(C(F)(F)F)cc(C(F)(F)F)c3)n2c1,i,/,25µM*,20µM*,/
O=C(Nc1cccnc1)[C@@H]1C[C@@H](c2ccc(F)cc2)N(Cc2ccccc2)C1,-5%[88.5 µM],i,79µM*,?,?
CN(C)CC(C)(C)CNc1nn2c(-c3ccccc3)nnc2cc1C1CCC1,-30%,/,/,/,/
COc1ccc(CCC(=O)NCc2nnc3c(-c4nc(C(C)C)no4)cccn23)cc1,i,i,4%,i,6%
COC(=O)[C@@H]1Cc2ncn(C(C)C)c2CN1S(=O)(=O)c1ccc([N+](=O)[O-])cc1,-3%[88.5 µM],i,0%[174 µM],-1%[172 µM],0%[70.6 µM]
O=C(Cc1ccc(F)cc1)N1CC(c2noc(C3CCCN3CC3CC3)n2)C1 (centres undefined),i,i,-18%,-13%,5%
CCOc1ccccc1C(=O)N1CCC2(CC1)NC(=O)N(c1cccc(Cl)c1)N2,?,i,?,32µM*,-6%
